Abs 340nm: compound light absorbance at 340 nm, profiling panel, artefact control, biochemical, MLSMR library, data from PS, PMK, MK assays. AID 708, 2007. 65,000 tested, under 10 active. compound absorbance at 340 nm, fold over control. fold change at 10 µM;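 active means at 10 µM dose, initial 340 nm absorbance at least 2 fold that of control wells; inactive means change under 2 fold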;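 further: initial absorbance extrapolated from kinetic A340 decline of NADH oxidation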
PMK inhibit: S. pneumoniae PMK inhibitors, primary screen, biochemical, mevalonate pathway, pilot trial included; purified PMK, PK/LDH-coupled NADH absorbance 340 nm; inhibition, % at 10 µM; hit rate 0.49% among 65,000; AID 539, 2006;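 active means top-ranked compounds by inhibition in the single 10 µM screen, taking a fixed number of the strongest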
NADH coupling: inhibitors of PK/LDH coupling enzymes, profiling panel, artefact control, biochemical, MLSMR library; coupled PK/LDH NADH assays, four targets; IC50, µM (series often up to 10 µM); hit rate 0.02% among 65,000;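 active means single-dose screening hits from any of four coupled enzyme assays that gave an IC50 when retested across doses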;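 further: the DPM-DC format reads NADH fluorescence rather than 340 nm absorbance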
MK inhibit: S. pneumoniae MK inhibitors, primary screen, biochemical, PK/LDH-coupled NADH absorbance. mevalonate kinase [Streptococcus pneumoniae D39]. purified MK, PK/LDH-coupled NADH absorbance 340 nm. inhibition, % at 10 µM. hit rate 0.48% among 65,000. AID 555, 2006;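 active means ranked among the strongest by inhibition in the single 10 µM screen, a fixed top-ranked set picked for dose follow-up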
Autofluor 339: intrinsic fluorescence of library compounds, ex339/em460 – biochemical, MLSMR library, data from DPM-DC assay, artefact control, profiling panel. hit rate 5.5% among 65,000. compound autofluorescence, ex339/em460 nm, NADH buffer; active compounds read high; 1 = no-compound wells, NADH background. fluorescence fold increase at 10 µM;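 active means at 10 µM, mean starting fluorescence two-fold or more over control wells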;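 further: signal is the first read of a kinetic run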
Spn DPM-DC inh: S. pneumoniae DPM-DC inhibitors, primary screen, biochemical, PK/LDH-coupled NADH fluorescence. diphosphomevalonate decarboxylase (Streptococcus pneumoniae D39). purified DPM-DC. calls only at 10 µM. hit rate 0.49% among 65,000. AID 556, 2006;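 active means the 320 compounds with the highest percent inhibition in the single-dose primary screen, excluding strongly autofluorescent ones, cut at about 32% in these data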;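 further: kinetic rate of NADH fluorescence loss reporting ADP formed by the decarboxylase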
Of the large screens only hits and unclear results are named; the others gave an inactive call. The list is not random: actives were taken first. Their share in the collection is about 6.5%.

CC(=O)N=c1c(C#N)cc2c(=O)n3cccc(C)c3nc2n1CC(C)C	Autofluor 339 3.9 (not shown: Spn DPM-DC inh)
COC(=O)CCSCC(=O)Nc1nnc(C)s1	none
COc1cccc(NC(=O)[C@@H]2CCCN2C(=O)C2CCN(S(=O)(=O)c3ccc(C)cc3)CC2)c1	none
COc1cc(CN2CCN(c3cccc(C)c3C)CC2)cc(OC)c1O	MK inhibit 51.0
CCn1c(=O)c(C(=O)Nn2c(C)nc3ccccc3c2=O)c(O)c2ccccc21	none
COc1ccc(-c2nc(C#N)c(N3CC(C)OC(C)C3)o2)cc1OC (stereo unspecified)	Autofluor 339 2.1 (not shown: Spn DPM-DC inh)
Cc1ccc(S(=O)(=O)N(CC(=O)NCc2ccco2)Cc2ccccc2F)cc1	none
CC(=O)COc1ccc2c3c(c(=O)oc2c1)CCCC3	Autofluor 339 3.9 (not shown: Spn DPM-DC inh)
Nc1nc2ccccc2nc1N	Autofluor 339 2.1
COc1cc(-n2c(C)nc3cc(C(=O)N4CCOCC4)ccc32)cc(OC)c1OC	none
Cc1ccc2cc(C#N)c(NCCCNC(=O)C3CCCO3)nc2c1 (stereo unspecified)	Autofluor 339 2.93 (not shown: Spn DPM-DC inh)
C=CCn1cnc2c(c1=O)c1nc3ccccc3nc1n2/N=C/c1cc(OC)c(OC)c(OC)c1	none
CCOC(=O)CCC(NC(=O)c1cncc(O)c1)C(=O)OCC (stereo unspecified)	Autofluor 339 2.9
CCSc1nc(N2CCOCC2)c2c(c1C#N)CCCC2	none
CC(C)CCn1c(SCC(N)=O)nc2c1c(=O)n(C)c(=O)n2C	none
O=C(O)CC(CNS(=O)(=O)c1ccccc1)c1ccccc1 (stereo unspecified)	none
CCN(CC)CCNC(=O)CCCCn1c(=S)[nH]c2c([nH]c3ccc(OC)cc32)c1=O	MK inhibit 42
O=C(c1cc2nc(-c3ccc(F)cc3)cc(C(F)(F)F)n2n1)N1CCCC1	Spn DPM-DC inh active
Cc1ccc2c(c1)C(N1CCCC1=O)CC(c1ccco1)N2 (stereo unspecified)	Autofluor 339 2.6
CC(C)C(OC(=O)CN1C(=O)COc2ccccc21)C(=O)NC1CCCC1 (stereo unspecified)	Spn DPM-DC inh active
O=C(O)CCC(=O)Nc1ccc(-c2nnc(-c3ccco3)o2)cc1	Autofluor 339 2.1 (not shown: Spn DPM-DC inh)
CCOC(=O)c1[nH]c2cc(OC)c(OC)cc2c1NC(=O)c1ccc2c(c1)OCO2	none
COc1ccc(S(=O)(=O)N(Cc2cc3ccc(OC)cc3[nH]c2=O)CC2COCCO2)cc1 (stereo unspecified)	Autofluor 339 2.3
O=c1[nH]c(=O)n(Cc2ccco2)c2c1C(C(F)(F)F)(C(F)(F)F)N=C(C1CCCCC1)N2	Autofluor 339 2.1
O=C(Cc1ccc(Cl)cc1)Nc1ccc2oc(-c3ccncc3)nc2c1	Autofluor 339 3.6 (not shown: Spn DPM-DC inh)
COc1ccc(C(=O)N2CCN(c3nc4cc(C)ccc4cc3C#N)CC2)c(OC)c1	none
Oc1ccccc1/C=N/c1c(-c2ccco2)nc2ccccn12	Autofluor 339 3.6 (not shown: Spn DPM-DC inh)
Cc1cc(NC(=O)c2cccc(C(=O)Nc3cc(C)on3)n2)no1	none
CN(C)C(=O)Nc1cnc2ccccc2c1	Spn DPM-DC inh active
CCc1ccc2[nH]c(=O)c(CN(Cc3ccccc3)Cc3nnnn3Cc3ccco3)cc2c1	none
O=c1[nH]c2cc3c(cc2cc1CN(Cc1cccs1)Cc1nnnn1Cc1ccco1)OCCO3	Autofluor 339 2.4
O=C(Nc1cnn(C23CC4CC(CC(C4)C2)C3)c1)c1cnn2c(C(F)(F)F)cc(-c3ccco3)nc12	none
COc1ccc(C2C3=C(CC(C)(C)CC3=O)Nc3c2c(=O)[nH]c2nc(C)nn32)cc1 (stereo unspecified)	Autofluor 339 2.5
COc1ccc(-c2nnn(CCc3nn[nH]n3)n2)cc1OC	none
CCCc1nc2oc3c(NCC4CCCO4)ncnc3c2c2c1COC(C)(C)C2 (stereo unspecified)	Autofluor 339 3.2
Cc1ccc2c(c1)N(CC(=O)OC(CC(C)C)C(=O)NC1CCCC1)C(=O)CO2 (stereo unspecified)	none
CCOc1cc(-c2nnc(-c3ccco3)o2)cc(OCC)c1OCC	Autofluor 339 2
CN(C)/C=N/c1cnc(C(=O)c2ccc(Cl)cc2)n1C	none
COC(=O)C1CCCN1C(C(=O)NC1CCCCC1)c1ccc(Cl)cc1 (stereo unspecified)	none
CS(=O)(=O)c1sc2nc(-c3cccs3)cc(-c3ccccc3)c2c1N	Autofluor 339 3.77
CCOC(=O)CCc1c(C)c2ccc(OCC(=O)N(CC)CC)c(C)c2oc1=O	Autofluor 339 3.8 (not shown: Spn DPM-DC inh)
CCOc1ccc2[nH]c(=O)c(CN(CCO)C(c3nnnn3C3CCCCC3)C(C)C)cc2c1 (stereo unspecified)	none
COc1cc(C(=O)Nc2ccc3c(c2)OCCO3)c(-n2cnnn2)cc1OC	none
Cc1oc2cc(O)cc(C)c2c(=O)c1-c1cnn(-c2ccccc2)c1	none
CC/C(=C\C(=O)c1cccnc1)Nc1ccc(C)c(C)c1	none

Compound activity: PubChem BioAssay, SRMLSC
